IL2 activator = activators of IL-2; 0.065% of 360,000 active; activation, % (series mostly up to about 46 µM); IL-2 activation reporter assay, cell-based qHTS; stimulated with anti-CD3/CD4/CD28 beads; in transgenic mouse T cells; AID 652025; in the data active means activation above about 50%; inconclusive means mostly about 30% to 49%; further: 0% is about no effect
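Quantitative HTS in unstimulated transgenic mouse T cells, with memory T cells as non-tolerant control and PMA/ionomycin as tolerance-bypass control. Compound pretreatment lasted 60 minutes before 18 h bead stimulation; EGFP/DsRed fluorescence read.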
Nrf2 ARE act = activates Nrf2 signaling. AID 624171. 0.31% of 410,000 active. Potency, µM (titrated, usually from 46.1 µM), for the others: top-dose activation, actives largely listed as activators. AREc32 ARE-luciferase reporter (MCF7-derived line), luminescence, 24 h; further: potency means the concentration at half of the fitted maximal effect; % of control where 0% means no effect; nearly all actives have a fitted effect of over 65% in size
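ARE activation measured as luciferase luminescence (Steady-Glo, 30 min RT) in AREc32_Fluc cells after 24 hr compound exposure at 37 deg C, 5% CO2; cells seeded overnight at 1000/well in OPTI-MEM, 5% FBS.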
Integrin act MD = activates integrin-mediated alleviation for muscular dystrophy; alpha7betagal myoblasts, beta-gal FDG fluorescence, 48 h; Potency, µM (series often up to 38.3 µM), inactives show at the top dose activation, actives largely listed as activators; 0.064% of 350,000 active;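 further: potency means the concentration at half of the fitted maximal effect; 100% = response of the positive control SU9516; nearly all actives have a fitted effect of over 60% in size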
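alpha7betagal+/- myoblasts (passage 13, 250/well) treated 48 h at 37C with compounds at 1:260 dilution of DMSO stock. Lysed, then beta-galactosidase activity read as FDG fluorescence (ex 480/em 540) after 30 min, with pre-read for autofluorescence.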
12-LOX inh = blocks human arachidonate 12S-lipoxygenase | P18054 | 1.1% of 580,000 active | Potency, µM (titrated, usually from 108 µM), inactives show at the highest dose activity change, negative = inhibition, hits mostly inhibitors | purified 12hLO, xylenol orange hydroperoxide absorbance; further: potency means the concentration at half of the fitted maximal effect; on the % scale 0 is the no-effect control and ±100 the full control effect
Target sequence (P18054 whole entry, looked up): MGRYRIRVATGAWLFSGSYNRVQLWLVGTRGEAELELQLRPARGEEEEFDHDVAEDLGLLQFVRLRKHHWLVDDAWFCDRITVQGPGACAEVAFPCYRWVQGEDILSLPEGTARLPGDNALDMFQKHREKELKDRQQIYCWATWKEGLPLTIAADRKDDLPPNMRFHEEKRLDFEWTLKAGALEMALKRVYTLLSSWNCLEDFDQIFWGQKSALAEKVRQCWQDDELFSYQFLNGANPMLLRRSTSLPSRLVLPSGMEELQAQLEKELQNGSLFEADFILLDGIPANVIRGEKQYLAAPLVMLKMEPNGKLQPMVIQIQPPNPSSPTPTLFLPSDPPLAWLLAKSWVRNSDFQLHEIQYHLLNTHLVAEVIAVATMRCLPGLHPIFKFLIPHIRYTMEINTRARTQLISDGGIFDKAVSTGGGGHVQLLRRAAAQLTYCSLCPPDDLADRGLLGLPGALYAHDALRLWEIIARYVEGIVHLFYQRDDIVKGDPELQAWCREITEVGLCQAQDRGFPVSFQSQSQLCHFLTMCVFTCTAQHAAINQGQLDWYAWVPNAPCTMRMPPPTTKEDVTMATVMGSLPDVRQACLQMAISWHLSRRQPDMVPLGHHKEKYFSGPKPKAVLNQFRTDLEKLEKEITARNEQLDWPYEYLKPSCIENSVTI
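Purified human 12hLO (150 nM final) in 25 mM Hepes, 0.01% Triton X-100, pH 7.0 was preincubated 15 min at room temperature with compound. Then 40 uM arachidonic acid was added, 30 min. Hydroperoxide was read by Fe-XO absorbance ratio 573/405 nm.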
uPA surface inh = blocks generation of uPA at the cell surface; Potency, µM (highest dose often 38.3 µM), inactives show at the highest dose activity change, negative = inhibition, actives largely listed as inhibitors; 0.31% of 330,000 active; cell surface uPA generation assay, qHTS; active means well fitted inhibition curve with a large enough effect; inconclusive means small, poorly fitted or top-dose-only effect; inactive means no such curve, though single readings can be large or run the other way; tested in mouse RAW 264.7 cells; further: potency means the concentration at half of the fitted maximal effect; on the % scale 0 is the no-effect control and ±100 the full control effect; nearly all actives have a fitted effect of over 55% in size
The depositor's hits bear a star; ? = inconclusive; . = no result given; ! = repeats disagree; [ ] = another dose, or the depositor's remark. This is a sample that favours compounds with a hit; in the whole collection about 1.5% have one here. Unless noted, the call rests on the fitted dose curve; in most records, active means well fitted curve in the direction sought with a large enough effect; inconclusive means small, poorly fitted or top-dose-only effect, or another doubt; inactive means no such curve, though single readings can be large; an effect the other way counts as inactive or inconclusive.

SMILES	IL2 activator	Nrf2 ARE act	Integrin act MD	12-LOX inh	uPA surface inh
CCN1C(=O)[C@H]2[C@@H](c3ccc(-c4ccc(Cl)c(Cl)c4)cc3)N[C@@](C)(C(=O)OC)[C@H]2C1=O	-1	4%	-3%	40µM*	6%
CC1CCN(C(=O)C(=O)N2CCN(c3nc(-c4ccco4)c4c(c3C#N)CCCC4)CC2)CC1	.	.	.	32µM*	.
COc1ccc(NC(=O)C2CC(=O)Nc3nc4ccccc4n32)c(OC)c1 (configuration not stated)	.	.	.	-8%	.
C/C(=C\C=C\c1ccco1)C(=O)c1ccc(Br)cc1	.	.	.	2µM*	.
Cc1cc(NS(=O)(=O)c2ccc(NC(=S)NC(=O)c3cccc(S(=O)(=O)N(C)C)c3)cc2)no1	-3	0%	27%	?	4%
Cc1cccn2c(=O)c3cc(C#N)c(=NC(=O)c4ccco4)n(Cc4ccco4)c3nc12	4	3%	?	?	4%
O=C1CC(=C(c2ccccc2)c2ccccc2)C(=O)N1CCCCN1CCN(c2ccccc2)CC1	0	6%	-50%	40µM*	-12%
COc1ccc(CNC(=O)c2ccccc2C(F)(F)F)cc1C(=O)O	.	.	.	-29%	.
Cc1nc(C(=O)Nc2nn(Cc3ccccc3)c3cc(OC(C)C)ccc23)c(C)o1	.	.	.	27%	.
C/C(=N\NC(=O)c1cc2c(s1)CCC(C)C2)c1ccncc1 (configuration not stated)	-2	6%	11%	1.8µM*	-2%
CCNc1cc2n(c(=O)n1)CCc1cc(OC)c(OC)cc1-2	0	5%	-13%	3%	-9%
CCCCOc1ccc(C(=O)N(Cc2ccco2)Cc2ccco2)cc1	.	15%	.	18µM*	.
c1ccc(CN2CCCC3(CCCN(Cc4nc(CC5CC5)no4)C3)C2)cc1 (configuration not stated)	3	0%	8.9µM*	2%	11%
Cc1cccc(C)c1NC(=S)NC(C)CCc1ccccc1 (configuration not stated)	-5	0%	-18%	40µM*	-3%
CCOc1ccc(CC(=O)N2CCC[C@H]2c2nc(-c3ccc(OC)c(OC)c3)no2)cc1OCC	.	.	.	-9%	.
COc1cccc(C(=O)N2CCC(N3C[C@H](O)C[C@H]3C(=O)NCc3cccc(C)c3)CC2)c1	.	.	.	12%	.
COc1cccc(-c2cc(C(=O)Nc3cc(OC)c(OC)c(OC)c3)on2)c1	.	0%	.	-21%	.
C[C@@H]1CN([C@@H](C)CO)S(=O)(=O)c2ccc(C#CC3CCCCC3)cc2O[C@@H]1CN(C)Cc1cccnc1	-4	-5%	-60%	14µM*	.
C[C@@]1(NC(=O)Cc2ccccc2)OC[C@H]2CC[C@@H](C(=O)Nc3ccc(OC(F)(F)F)cc3)N2C1=O	.	.	.	4%	.
CCC[C@H](NC(=O)C(C#N)=Cc1cccc(Br)n1)c1ccccc1	.	.	.	7.7µM*	.
CCOC(=O)c1c(C)[nH]c(C(C)=O)c1C	-2	3%	-1%[7.66 µM]	0%	-7%
Nc1ccc(-c2cc(C(=O)O)c3ccccc3n2)cc1	.	.	.	18µM*	.
Cc1ccc(-n2nc3ccc(N)cc3n2)cc1Cl	-1	0%	?	0%	?
CC(C)NC(=O)c1ccc(F)cc1	.	.	.	-17%	.
COCCN1CCNc2cc(-c3ccc(Oc4ccccc4)cc3)ncc2C1	.	.	.	-6%[176 µM]	.
SMILES	IL2 activator	Nrf2 ARE act	Integrin act MD	12-LOX inh	uPA surface inh
COC(=O)c1ccccc1NC(=O)COc1ccccc1[N+](=O)[O-]	1	5µM*	-22%	19%	-6%
CC(=O)c1c(NC(=O)c2ccccc2)[nH]c(-c2ccccc2)nc1=S	-1	13%	2%	40µM*	-2%
COc1ccc(CN2CCC3(CC2)C(=NC2CCCCC2)NC(=O)N3c2cc(F)cc(F)c2)cc1	.	.	.	7%[6.33 µM]	.
CCOC(=O)Nc1ccc2c(c1)C(=NNC(=S)NC)c1ccccc1-2	-4	-1%	-32%	40µM*	.
O=C(O)CCCn1c(O)c(C=C2N=c3ccccc3=N2)sc1=S	-1	14µM*	-14%	?	?
COc1cccc(/C=C2/C(=O)NN(c3ccc(C)c(C)c3)C2=O)c1	-4	0%	-3%	28µM*	5%
COc1ccc(C(=O)Nc2cnc3sc4c(n3c2=O)CCC(C(C)(C)C)C4)cc1 (configuration not stated)	.	.	.	-6%	.
Cc1cc(-c2ccc(S(=O)(=O)N(C)c3ccc(C)c(C)c3)s2)on1	0	0%	-34%	1%	?
Cc1ccc2c(c1)N(CC(=O)NCCC1=CCCCC1)C(=O)c1cccnc1O2	-3	0%	25%	20µM*	-8%
S=C(NCCCCN(Cc1ccc(Cl)cc1)c1ccc(Br)cn1)NCCCc1cnc[nH]1	-1	0%	.	35µM*	.
S=c1nc(-c2cccc(Cl)c2)[nH][nH]1	1	1%	11%	?	1%
O=c1sc2c(s1)SC1CCCCCCCCCCC1S2 (configuration not stated)	.	.	.	-1%	.
CCc1ccc(C(=O)NNc2ccc(C)c(Cl)c2)cc1	-4	5%	-11%	16µM*	12%
CCN(C(=O)c1cc2sc3ccccc3c2s1)c1ccccc1	.	.	.	7.9µM*	.
COc1ccc2c(c1)c(C(=O)N/N=C/c1ccc(Br)cc1)c(C)n2C	0	0%	-38%	?	11µM*
CN(C)Cc1ccccc1-c1cc(N(C)C)ncn1	.	.	.	40µM*	.
Cc1ccc2cc(C#N)c(NCCNC(=S)NCCCN(C)C)nc2c1C	-3	0%	-8%	-25%	10µM*
CCOC(=O)c1ccc(NC(=O)Cn2ncc(Cl)c(Cl)c2=O)cc1	-3	?	-61%	2%	-12%
Cc1cc(C)cc(C(=O)NC(=S)Nc2ccc(-c3cc4ccccc4oc3=O)cc2)c1	27	-3%	3%	10µM*	-1%
COc1ccc(C2=CC3=C(Br)C(=O)C(C)(OC(=O)c4ccco4)C(=O)C3=CO2)cc1 (configuration not stated)	0	15%	-16%	.	-9%
Cc1coc2c1C(=O)C(=O)c1c-2ccc2c1CCCC2(C)C	-2	4%	-2%	24µM*!	-30%
COc1ccc2nc(NC(=O)c3nc(S(=O)(=O)Cc4ccccc4)ncc3Cl)sc2c1	.	?	.	1%	.
COc1cccc(-c2cc(C(=O)Nc3cc(Cl)ccc3O)on2)c1	.	7.9µM*	.	?	.
O=c1oc2ccccc2nc1/C=C(O)/C=C/c1ccc(F)cc1	-2	18µM*	-33%	?	-8%
O=C1[C@@H]2C[C@@H](O)CN2C2(CN(Cc3c[nH]c4ccccc34)C2)C(=O)N1Cc1ccccc1F	.	.	.	-3%	.
